Assay [1] is described as follows: Human pregnane X receptor (PXR) small molecule agonists, qHTS cell viability counter screen (AID 1346977). Further: nearly all actives have a fitted effect of over 50% in size. Further: potency means the concentration at half of the fitted maximal effect. In outline:
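Tox21 qHTS format; PXR-Luc HepG2, 2,000/well, charcoal-stripped FBS 5%. Cpd exposure 24hr. Read: CellTiter-Fluor fluorescence, multiplexed with luciferase.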
In general terms: qHTS replaces the single test concentration by a dilution series.

A short description of assay [2]: Caspase-3/7 induction in HepG2 cells by small molecules, qHTS assay (AID 1346978). Further: nearly all actives have a fitted effect of over 15% in size. In outline: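 Wild-type HepG2 cells, 2,000/well, settled 5 hr at 37 C and 5% CO2, then compound-treated for 17 hr; caspase-3/7 activity read by luminescent Caspase-Glo 3/7 after 30 min at room temperature.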
Assay [3] can be described thus: Caspase-3/7 induction in CHO-K1 cells by small molecules, qHTS cell viability counter screen (AID 1346979). Further: nearly all actives have a fitted effect of over 35% in size. Further: potency means the concentration at half of the fitted maximal effect. Put shortly:
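CellTiter-Fluor viability check, qHTS format: wild-type CHO-K1, 16hr compound treatment, 1hr reagent incubation, fluorescence read.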

The nature of assay [4]: Caspase-3/7 induction in CHO-K1 cells by small molecules, qHTS assay (AID 1346980). Further: nearly all actives have a fitted effect of over 15% in size. In outline: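 Wild-type CHO-K1 cells exposed to compounds for 17hr at 37 C, 5% CO2. Caspase-3/7 activity then measured by Caspase-Glo 3/7 luminescence after 30min at room temperature.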
The target in assay [5] is Nuclear receptor subfamily 1 group I member 2 (Homo sapiens) (UniProt O75469). Briefly: Human pregnane X receptor (PXR) small molecule agonists, qHTS assay (AID 1346982). Further: nearly all actives have a fitted effect of over 35% in size. Further: potency means the concentration at half of the fitted maximal effect. In outline:
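Luminescence (ONE-Glo, 30 min RT) after 24 hr compound exposure of PXR-Luc HepG2 cells; cells rested 5 hr post-plating in 5% charcoal-stripped FBS medium.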

The target in assay [6] is Nuclear receptor subfamily 1 group I member 2 (Rattus norvegicus) (UniProt Q9R1A7). The assay can be described thus: Rat pregnane X receptor (rPXR) activation by small molecules, qHTS assay (AID 1346983). Further: nearly all actives have a fitted effect of over 20% in size. Conditions: rPXR luciferase reporter cells, One-Glo luminescence, 24 h; hits give high values. Put shortly:
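Cell-based rPXR activation assay: rPXR cells, 2,000 per well, rested 5hr at 37 C, then exposed to compounds in DMSO for 24 hr at 37 C. Luciferase activity read by One-Glo luminescence after 30 min at room temperature.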

The target in assay [7] is Nuclear receptor subfamily 1 group I member 2 (Homo sapiens) (UniProt O75469). Briefly: CYP3A4 induction through human pregnane X receptor (PXR) by small molecules, qHTS assay (AID 1346984). Further: nearly all actives have a fitted effect of over 40% in size. Put shortly: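 DPX-2 reporter cells; 24h cpd, 37C; Luciferin-IPA 3uM final x3h; One-Glo 30 min RT; lumi read.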
Nuclear receptor subfamily 1 group I member 2 (Homo sapiens), sequence (O75469 whole entry, looked up): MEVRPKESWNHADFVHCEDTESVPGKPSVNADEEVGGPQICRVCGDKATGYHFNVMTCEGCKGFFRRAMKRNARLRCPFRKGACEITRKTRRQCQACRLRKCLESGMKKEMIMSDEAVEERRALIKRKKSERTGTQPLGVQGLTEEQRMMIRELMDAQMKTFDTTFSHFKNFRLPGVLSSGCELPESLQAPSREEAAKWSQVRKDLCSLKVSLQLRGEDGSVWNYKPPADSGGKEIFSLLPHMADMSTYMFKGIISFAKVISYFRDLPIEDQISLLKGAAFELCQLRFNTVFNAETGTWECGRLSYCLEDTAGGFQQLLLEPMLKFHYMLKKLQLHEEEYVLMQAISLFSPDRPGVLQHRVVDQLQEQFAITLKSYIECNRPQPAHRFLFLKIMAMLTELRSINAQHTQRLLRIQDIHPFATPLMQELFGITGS
For assay [8] the target is unchanged. The assay can be described thus: Human pregnane X receptor (PXR) activation by small molecules, qHTS assay (AID 1346985). Further: nearly all actives have a fitted effect of over 40% in size. In outline: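 DPX-2 cells (HepG2 co-transfected with a PXR response element and a CYP3A4-promoter luciferase construct) were seeded at 2,000 per well, rested 5 hr at 37C, then exposed to DMSO-dissolved compounds for 24 hr. Activation was read as luciferase luminescence.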

For assay [9], the target named is Acetylcholinesterase (Homo sapiens) (UniProt P22303). Briefly: Acetylcholinesterase (AChE) small molecule antagonists: colormetric cell-based qHTS assay (AID 1347395; calls by dose curve; further: nearly all actives have a fitted effect of over 30% in size). Put shortly:
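AChE inhibition read colorimetrically via DTNB–thiocholine in SH-SY5Y cells. Compound 30 min, substrate 90 min, both 37 C.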

The target is the same in assay [10]. Briefly: Acetylcholinesterase (AChE) small molecule antagonists: enzyme-based qHTS assay (AID 1347397; calls by dose curve; further: nearly all actives have a fitted effect of over 55% in size). The following applies: Potency: AChE enzyme activity inhibition; outcome: AChE enzyme activity inhibition. In outline:
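Enzyme inhibition was scored from DTNB-detected thiocholine formed by recombinant human AChE acting on acetylthiocholine. The 30 min compound preincubation and 10 min substrate reaction were both run at room temperature, with DMSO as vehicle control.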

For assay [11] the target is unchanged. The assay can be described thus: Acetylcholinesterase (AChE) small molecule antagonists: fluorescence cell-based qHTS assay (AID 1347398; calls by dose curve; further: nearly all actives have a fitted effect of over 50% in size). Conditions: Potency: AChE activity; outcome: AChE activity. In outline: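 Endogenous acetylcholinesterase of SH-SY5Y neuroblastoma cells is measured in situ. After overnight attachment and 30 min compound exposure, cells receive acetylthiocholine and Thiolite Green; fluorescence is read after 40 min at room temperature.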

For assay [12] the target is unchanged. The assay can be described thus: Acetylcholinesterase (AChE) small molecule antagonists: enzyme-based qHTS assay with human liver microsomes (AID 1347399; calls by dose curve; further: nearly all actives have a fitted effect of over 60% in size). Conditions: Potency: qHTS inhibition; outcome: qHTS inhibition. Put shortly: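 Recombinant human AChE (50 mU/mL in the enzyme mix) and human liver microsomes (0.25 mg/mL final) were preincubated with compound and NADPH (0.25 mg/mL final) for 30 min at 37 C. Acetylthiocholine/DTNB was then added; thiocholine was read colorimetrically after 10 min at room temperature.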

Assay [13] deals with Cytochrome P450 2D6 (Homo sapiens) (UniProt P10635). The assay can be described thus: Cytochrome P450 Family 2 Subfamily D Member 6 (CYP2D6) small molecule antagonists: luciferase reporter qHTS assay (AID 1671196). Further: series mostly up to about 120 µM; nearly all actives have a fitted effect of over 50% in size. In outline:
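Inhibition of CYP2D6 was gauged by loss of luminescence, since light produced tracks the luciferin generated from a proluciferin substrate. A 10 min room-temperature preincubation preceded 1 h NADPH-supported turnover.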
On the technique in general: A reporter such as luciferase makes a cellular process visible.

In assay [14] the target is Cytochrome P450 2C19 (Homo sapiens) (UniProt P33261). The assay can be described thus: Cytochrome P450 Family 2 Subfamily C Member 19 (CYP2C19) small molecule antagonists: luciferase reporter qHTS assay (AID 1671197). Further: series mostly up to about 120 µM; nearly all actives have a fitted effect of over 65% in size. Put shortly:
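Luminescent readout of CYP2C19 activity: luciferin product detected 20 min after adding detection reagent. Before that, compound and enzyme-substrate mix preincubated 10 min at room temperature; NADPH-regenerating system started a 1 h, 37C reaction. Ketoconazole as positive control.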

Assay [15] has as its target Cytochrome P450 2C9 (Homo sapiens) (UniProt P11712). Briefly: Cytochrome P450 Family 2 Subfamily C Member 9 (CYP2C9) small molecule antagonists: luciferase reporter qHTS assay (AID 1671198). Further: nearly all actives have a fitted effect of over 50% in size. Further: potency means the concentration at half of the fitted maximal effect. In outline: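 P450-Glo proluciferin substrate with CYP2C9 enzyme; 10 min RT preincubation, then NADPH regeneration 1 h at 37C; luciferin detection reagent 20 min RT, luminescence in relative luminescence units.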

Assay [16] deals with Cytochrome P450 1A2 (Homo sapiens) (UniProt P05177). The assay can be described thus: Cytochrome P450 Family 1 Subfamily A Member 2 (CYP1A2) small molecule antagonists: luciferase reporter qHTS assay (AID 1671199). Put shortly:
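Signal from luciferin formed by CYP1A2 from a proluciferin substrate is read as luminescence, expressed in relative luminescence units. Compounds sit with enzyme 10 min, NADPH-driven reaction runs 1 h, all at room temperature.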

Assay [17] deals with Voltage-gated inwardly rectifying potassium channel KCNH2 (Homo sapiens) (UniProt Q12809). The assay can be described thus: Human Ether-a-go-go-Related Gene (hERG) channel small molecule antagonists: fluorescence cell-based qHTS assay (AID 1671200). Put shortly: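 Kinetic two-minute fluorescence traces, sampled at 1 s, were collected following thallium stimulus of U2OS cells (1000 per well) that had been cultured overnight at 37 C and loaded with FluxOR II.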
Voltage-gated inwardly rectifying potassium channel KCNH2 (Homo sapiens), sequence (Q12809 whole entry, looked up): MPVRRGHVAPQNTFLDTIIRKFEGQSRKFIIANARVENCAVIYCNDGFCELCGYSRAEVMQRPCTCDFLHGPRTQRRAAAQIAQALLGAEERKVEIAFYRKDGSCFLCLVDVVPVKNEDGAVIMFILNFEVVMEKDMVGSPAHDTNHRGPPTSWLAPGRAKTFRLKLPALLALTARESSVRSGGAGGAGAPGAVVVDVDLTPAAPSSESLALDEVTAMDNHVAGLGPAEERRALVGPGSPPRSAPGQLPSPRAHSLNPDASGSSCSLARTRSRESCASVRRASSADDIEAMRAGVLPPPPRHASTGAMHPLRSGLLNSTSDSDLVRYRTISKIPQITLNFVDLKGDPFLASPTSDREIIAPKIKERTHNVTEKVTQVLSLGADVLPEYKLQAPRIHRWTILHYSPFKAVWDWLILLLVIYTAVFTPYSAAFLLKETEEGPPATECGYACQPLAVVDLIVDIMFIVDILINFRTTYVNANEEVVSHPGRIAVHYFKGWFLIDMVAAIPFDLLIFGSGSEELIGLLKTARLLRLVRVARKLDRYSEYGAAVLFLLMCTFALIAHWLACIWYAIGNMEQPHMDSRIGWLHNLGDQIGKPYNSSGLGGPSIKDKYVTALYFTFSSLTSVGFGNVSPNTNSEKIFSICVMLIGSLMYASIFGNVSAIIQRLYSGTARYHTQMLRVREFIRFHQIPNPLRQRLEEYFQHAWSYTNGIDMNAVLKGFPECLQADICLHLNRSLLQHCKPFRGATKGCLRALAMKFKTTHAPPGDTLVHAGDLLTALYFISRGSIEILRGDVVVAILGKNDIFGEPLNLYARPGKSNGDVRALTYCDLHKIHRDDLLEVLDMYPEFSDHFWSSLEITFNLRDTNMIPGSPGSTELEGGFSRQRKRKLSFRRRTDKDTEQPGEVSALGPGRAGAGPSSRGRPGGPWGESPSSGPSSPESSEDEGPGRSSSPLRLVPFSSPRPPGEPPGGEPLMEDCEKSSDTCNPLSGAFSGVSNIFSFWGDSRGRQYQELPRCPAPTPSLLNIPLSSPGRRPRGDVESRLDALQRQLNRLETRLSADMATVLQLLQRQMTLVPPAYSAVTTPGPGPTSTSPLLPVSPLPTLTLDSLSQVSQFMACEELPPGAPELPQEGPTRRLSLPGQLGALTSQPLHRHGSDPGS
For orientation: hERG is a cardiac potassium channel; its block is linked to QT prolongation.

Assay [18] deals with Cytochrome P450 3A4 (Homo sapiens) (UniProt P08684). Briefly: Cytochrome P450 Family 3 Subfamily A Member 4 (CYP3A4) small molecule antagonists: luciferase reporter qHTS assay (AID 1671201). In outline:
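Proluciferin-to-luciferin conversion by CYP3A4, NADPH-regenerated, 1 h RT; luminescence read as RLU. Ketoconazole as control.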

Assay [19] in a line: Caspase-3/7 induction in HepG2 cells by small molecules, qHTS cell viability counter screen (AID 1346981). Further: nearly all actives have a fitted effect of over 30% in size. Further: potency means the concentration at half of the fitted maximal effect. In outline:
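Counter screen for cytotoxicity: HepG2 exposed 16 hr to compounds, then CellTiter-Fluor viability signal (fluorescence, 1 hr reagent incubation).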

The structures appear in SMILES notation. Where “and” joins values, the source holds several entries; their conditions need not be identical. Equal values may be shown once. Unmarked numbers belong to inactive results. Inconclusive results are not listed. Calls of active or inactive are those of the source. Unless noted, the call rests on the fitted dose curve; in most records, active means well fitted curve in the direction sought with a large enough effect in the repeat runs; inconclusive means weak or mixed curves; inactive means no such curve, though single readings can be large; an effect the other way counts as inactive or inconclusive.
On the % scale 0 is the no-effect control and ±100 the full control effect.

Acetylcholinesterase (Homo sapiens), sequence (P22303 whole entry, looked up): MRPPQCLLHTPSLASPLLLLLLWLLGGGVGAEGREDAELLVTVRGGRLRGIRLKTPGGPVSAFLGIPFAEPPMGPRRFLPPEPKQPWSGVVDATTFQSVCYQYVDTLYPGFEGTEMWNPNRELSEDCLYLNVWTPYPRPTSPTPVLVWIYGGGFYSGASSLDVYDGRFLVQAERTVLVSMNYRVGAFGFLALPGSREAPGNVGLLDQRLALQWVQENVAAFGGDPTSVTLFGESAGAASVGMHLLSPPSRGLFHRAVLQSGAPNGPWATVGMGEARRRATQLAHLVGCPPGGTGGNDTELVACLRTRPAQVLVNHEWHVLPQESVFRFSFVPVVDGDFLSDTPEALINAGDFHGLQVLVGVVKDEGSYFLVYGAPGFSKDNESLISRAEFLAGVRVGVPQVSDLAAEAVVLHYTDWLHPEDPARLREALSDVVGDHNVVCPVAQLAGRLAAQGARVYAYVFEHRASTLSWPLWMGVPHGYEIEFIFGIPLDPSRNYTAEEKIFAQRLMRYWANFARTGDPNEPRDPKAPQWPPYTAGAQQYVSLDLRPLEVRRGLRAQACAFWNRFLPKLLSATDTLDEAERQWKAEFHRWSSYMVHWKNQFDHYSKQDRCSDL
Cytochrome P450 2D6 (Homo sapiens), sequence (P10635 whole entry, looked up): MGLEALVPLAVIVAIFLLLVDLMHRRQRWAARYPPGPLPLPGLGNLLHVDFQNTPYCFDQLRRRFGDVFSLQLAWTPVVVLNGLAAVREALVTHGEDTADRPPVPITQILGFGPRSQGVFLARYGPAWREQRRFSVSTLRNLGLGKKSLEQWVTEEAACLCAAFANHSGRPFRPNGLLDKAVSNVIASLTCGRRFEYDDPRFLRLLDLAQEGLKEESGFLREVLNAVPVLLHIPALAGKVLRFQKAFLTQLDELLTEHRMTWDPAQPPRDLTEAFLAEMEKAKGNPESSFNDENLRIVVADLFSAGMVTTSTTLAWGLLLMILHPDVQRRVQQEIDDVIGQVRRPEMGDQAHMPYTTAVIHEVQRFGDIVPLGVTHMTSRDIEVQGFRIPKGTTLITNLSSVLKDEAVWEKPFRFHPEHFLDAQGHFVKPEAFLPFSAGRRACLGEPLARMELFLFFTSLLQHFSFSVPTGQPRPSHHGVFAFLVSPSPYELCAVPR
Cytochrome P450 3A4 (Homo sapiens), sequence (P08684 whole entry, looked up): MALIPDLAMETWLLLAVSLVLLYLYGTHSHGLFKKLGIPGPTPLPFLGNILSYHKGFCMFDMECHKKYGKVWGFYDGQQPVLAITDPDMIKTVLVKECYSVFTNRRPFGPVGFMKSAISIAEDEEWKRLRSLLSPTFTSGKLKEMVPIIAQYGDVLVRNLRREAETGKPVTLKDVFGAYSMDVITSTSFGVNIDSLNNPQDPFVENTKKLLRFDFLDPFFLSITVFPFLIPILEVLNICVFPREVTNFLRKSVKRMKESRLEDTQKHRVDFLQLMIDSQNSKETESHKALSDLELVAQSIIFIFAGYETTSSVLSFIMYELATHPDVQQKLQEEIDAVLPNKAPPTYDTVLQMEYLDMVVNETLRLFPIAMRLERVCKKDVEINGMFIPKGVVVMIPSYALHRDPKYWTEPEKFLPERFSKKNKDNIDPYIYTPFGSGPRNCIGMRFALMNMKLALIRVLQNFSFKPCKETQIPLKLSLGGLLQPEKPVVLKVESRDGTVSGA
Cytochrome P450 2C19 (Homo sapiens), sequence (P33261 whole entry, looked up): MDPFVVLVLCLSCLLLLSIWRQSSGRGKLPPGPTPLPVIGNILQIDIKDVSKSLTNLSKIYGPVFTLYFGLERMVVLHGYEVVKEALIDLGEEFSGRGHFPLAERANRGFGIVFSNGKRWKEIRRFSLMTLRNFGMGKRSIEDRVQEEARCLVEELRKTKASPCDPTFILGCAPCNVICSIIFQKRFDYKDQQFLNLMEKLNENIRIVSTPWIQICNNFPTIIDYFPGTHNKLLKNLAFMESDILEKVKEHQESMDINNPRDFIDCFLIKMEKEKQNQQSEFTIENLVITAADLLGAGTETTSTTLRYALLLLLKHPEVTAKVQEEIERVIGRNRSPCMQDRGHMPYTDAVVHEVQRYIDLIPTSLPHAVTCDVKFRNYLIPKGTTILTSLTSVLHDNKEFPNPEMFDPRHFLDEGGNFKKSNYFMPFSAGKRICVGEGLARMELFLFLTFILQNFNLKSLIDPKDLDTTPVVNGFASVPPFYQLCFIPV
Cytochrome P450 1A2 (Homo sapiens), sequence (P05177 whole entry, looked up): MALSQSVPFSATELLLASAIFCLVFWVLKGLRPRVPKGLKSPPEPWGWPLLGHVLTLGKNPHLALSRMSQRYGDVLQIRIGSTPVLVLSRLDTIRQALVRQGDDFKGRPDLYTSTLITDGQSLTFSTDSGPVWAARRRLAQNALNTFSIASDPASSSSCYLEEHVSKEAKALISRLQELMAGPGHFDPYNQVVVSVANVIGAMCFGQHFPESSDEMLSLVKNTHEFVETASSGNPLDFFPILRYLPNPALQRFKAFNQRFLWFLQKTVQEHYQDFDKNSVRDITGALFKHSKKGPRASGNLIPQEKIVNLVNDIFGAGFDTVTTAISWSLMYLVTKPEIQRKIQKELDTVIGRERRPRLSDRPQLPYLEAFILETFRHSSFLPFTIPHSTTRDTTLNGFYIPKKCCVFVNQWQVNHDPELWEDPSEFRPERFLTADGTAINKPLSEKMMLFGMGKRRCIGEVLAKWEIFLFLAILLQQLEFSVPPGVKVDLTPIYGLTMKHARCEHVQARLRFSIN
Cytochrome P450 2C9 (Homo sapiens), sequence (P11712 whole entry, looked up): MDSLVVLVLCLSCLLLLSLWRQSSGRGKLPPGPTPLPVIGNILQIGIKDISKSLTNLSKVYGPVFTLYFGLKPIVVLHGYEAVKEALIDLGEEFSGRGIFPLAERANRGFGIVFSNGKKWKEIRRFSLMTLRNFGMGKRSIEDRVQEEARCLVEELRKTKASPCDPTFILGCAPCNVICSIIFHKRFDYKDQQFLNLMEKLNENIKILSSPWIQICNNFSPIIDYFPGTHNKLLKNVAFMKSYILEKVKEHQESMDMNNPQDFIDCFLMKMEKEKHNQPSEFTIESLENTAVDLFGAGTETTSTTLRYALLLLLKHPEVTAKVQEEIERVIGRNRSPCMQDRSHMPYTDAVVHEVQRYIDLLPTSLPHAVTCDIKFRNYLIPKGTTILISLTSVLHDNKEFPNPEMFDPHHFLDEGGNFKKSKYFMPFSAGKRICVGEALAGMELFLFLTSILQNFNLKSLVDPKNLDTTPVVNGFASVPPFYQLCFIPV

Regarding `O=[N+]([O-])O[C@H]1CO[C@H]2[C@@H]1OC[C@H]2O[N+](=O)[O-]`, the Potency result in assay [1], in [2], in assay [3], in assay [4], in [5] and in assay [8] was “inactive” in each case. Further, the Potency result in assay [9], in assay [10], in assay [11], in [12], in [13] and in assay [14] was “inactive” throughout. Also, the Potency entry in assay [15], in [16], in assay [17] and in assay [18] was “inactive” throughout. The max activation in assay [6] is -0.141%. Besides, in [7], the result was inactive.

Turning to `O=C=NC1CCCCC1`, the Potency entry in assay [1], in [2], in [3], in [4], in assay [9] and in assay [10] was “inactive” each time. For the same compound, the Potency entry in assay [11], in assay [12], in assay [13], in [14], in [15] and in assay [16] was “inactive” throughout. Moreover, the Potency entry in [17] and in assay [18] was “inactive” throughout. In assay [5], the Potency was 9.71 µM (active).

As for `C=CC(C)(CCC=C(C)C)OC(=O)c1ccccc1N` (stereo unspecified), the Potency result in assay [1], in [2], in assay [3], in [4], in [19] and in assay [17] was “inactive” each time.

On to `C[C@@H]1C[C@@H]([C@H](O)CC2CC(=O)NC(=O)C2)C(=O)[C@@H](C)C1`, for which the Potency in assay [1] was 342 nM (active) and 1.22 µM (active) and 1.19 µM (active); in assay [3], 24.2 nM (active) and 68.6 nM (active) and 188 nM (active); in assay [19], 121 nM (active) and 1.72 µM (active) and 750 nM (active). Also, the Potency entry in [2], in assay [4] and in assay [17] was “inactive” throughout.

Turning to `C=CC(=O)OCC`, the Potency entry in assay [1], in assay [2], in assay [3], in assay [4], in assay [5] and in [9] was “inactive” throughout. In addition, the Potency result in [10], in [11], in assay [12], in [14], in assay [15] and in [16] was “inactive” in each case. Also, the Potency entry in [17] and in [18] was “inactive” throughout.

For `CC(Oc1cc(Cl)c(Cl)cc1Cl)C(=O)O` (stereo unspecified), the Potency entry in [1], in [2], in assay [3], in assay [4], in [9] and in assay [10] was “inactive” in each case. Besides, the Potency result in [11], in assay [12], in assay [13], in [14], in assay [17] and in [18] was “inactive” throughout. Further, the Potency in assay [15] is 31.8 µM (active).

For the compound `Cc1cnc(C2=NC(C)(C(C)C)C(=O)N2)c(C(=O)O)c1` (stereo unspecified), the Potency result in [1], in assay [2], in assay [3], in assay [4], in [5] and in [9] was “inactive” in each case. Also, the Potency entry in assay [10], in [11], in [12], in [13], in [15] and in assay [16] was “inactive” each time. For the same compound, the Potency entry in assay [17] and in assay [18] was “inactive” throughout.

As for `NP(N)(=O)NC(=O)c1ccc(F)cc1`, the Potency entry in assay [1], in assay [2], in assay [4], in assay [19], in assay [5] and in [8] was “inactive” in each case. Also, the Potency result in [9], in [10], in assay [11], in assay [12], in [15] and in assay [17] was “inactive” throughout. In addition, the Potency entry in assay [18] is “inactive”. The max activation in assay [6] is 0.566%. In addition, in [7], the compound was called inactive.

Source of the values: PubChem BioAssay (Tox21).
